# From PubChem BioAssay
# MITF primary – MITF inhibitors, primary screen, biochemical, AlphaScreen, human. Microphthalmia-associated transcription factor (Homo sapiens), O75030. AlphaScreen MITF homodimerization, bead proximity signal. inhibition, % at 2.6 µM. 650,000 tested, 0.91% active. AID 1259374, 2018; in the data active = inhibition above about 50%;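 note: 0% = vehicle wells with protein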
# FBW7 act – FBW7 E3 ligase activators, primary screen, biochemical, AlphaScreen, human. normalized activity (activation), % at 26.1 µM. F-box/WD repeat-containing protein 7 (Homo sapiens), Q969H0. AID 1259310, 2017. AlphaScreen FBW7–phospho-cyclin E peptide binding, activator screen. 650,000 tested, 0.13% active; in the data active = normalized activity above about 1.9%;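 note: purified mutant Fbw7 with reduced substrate affinity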
# Target sequence (Q969H0 whole entry, looked up): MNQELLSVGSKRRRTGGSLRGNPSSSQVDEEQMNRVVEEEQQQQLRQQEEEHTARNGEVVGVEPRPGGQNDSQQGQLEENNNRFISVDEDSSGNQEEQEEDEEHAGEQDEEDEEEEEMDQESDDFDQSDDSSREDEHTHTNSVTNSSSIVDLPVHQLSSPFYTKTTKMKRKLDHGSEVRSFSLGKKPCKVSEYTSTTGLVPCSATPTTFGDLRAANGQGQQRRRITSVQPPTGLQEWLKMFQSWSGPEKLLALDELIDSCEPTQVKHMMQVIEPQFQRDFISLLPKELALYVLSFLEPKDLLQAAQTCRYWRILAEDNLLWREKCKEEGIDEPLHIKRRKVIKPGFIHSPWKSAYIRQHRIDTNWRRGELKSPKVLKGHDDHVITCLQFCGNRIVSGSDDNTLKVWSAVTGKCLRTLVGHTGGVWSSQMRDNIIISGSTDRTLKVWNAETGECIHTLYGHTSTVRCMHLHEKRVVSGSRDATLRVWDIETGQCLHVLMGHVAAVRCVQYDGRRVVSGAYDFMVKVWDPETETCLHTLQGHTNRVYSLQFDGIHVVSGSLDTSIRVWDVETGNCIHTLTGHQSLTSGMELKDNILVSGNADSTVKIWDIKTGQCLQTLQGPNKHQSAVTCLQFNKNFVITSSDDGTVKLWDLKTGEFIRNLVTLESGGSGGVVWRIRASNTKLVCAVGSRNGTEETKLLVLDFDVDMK
# GPR151 ag – activators of human GPR151, primary screen, cell-based, PathHunter beta-arrestin, luminescence | G-protein coupled receptor 151 (Homo sapiens), Q8TDV0 | activation, % at 11.2 µM | 650,000 tested, 1% active | PathHunter beta-arrestin GPR151 cells; in the data active = activation above about 4.9%;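 note: 0% = median of compound wells and 100% = cells with positive control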
# TEAD-YAP block – TEAD-YAP interaction inhibition, primary screen, TEAD-YAP interaction inhibitor project, luminescence, HEK-TIYL cells; TEAD-Gal4/YAP UAS-luciferase luminescence; inhibition, % at 9.12 µM; 640,000 tested, 1.4% active; in the data active = inhibition above about 32%;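 note: 0% = median of test compound wells and 100% = reference inhibitor wells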
# Starred values were filed as active, the others as inactive. Only some compounds are listed: those with a hit (about 3.4% of all), similar ones and a draw of the others.
SMILES,MITF primary,FBW7 act,GPR151 ag,TEAD-YAP block
CC(=O)c1ccc(OCCCC(=O)NNC(=O)c2ccccc2)cc1,-8,0,-1,-36
Cc1csc(N/N=C\c2ccccn2)n1,16,-2,-7,79*
COc1cc(C2C(C(=O)OCC(C)C)=C(C)NC3=C2C(=O)CC(c2ccc(Cl)cc2)C3)ccc1OCc1ccccc1 (configuration not stated),13,0,-1,-6
COc1ccc(C2=NN(C(C)=O)C(c3ccccc3)C2)cc1OC (configuration not stated),10,1,1,-17
c1ccc(CNc2nc(NCc3cccnc3)nc3c2ncn3-c2ccsc2)cc1,11,0,-3,32
CCCn1cnc2cc(NCc3cc(OC)c(OC)c(OC)c3)ccc21,-7,0,0,-14
O=C(NCc1ccccc1)C(c1ccccc1)N(Cc1cccs1)C(=O)c1cnccn1 (configuration not stated),3,0,-1,34*
Cc1nnc(NC(=O)c2ccccc2Cl)s1,14,0,0,-33
COc1ccccc1C(NC(=O)C1CCCCC1)c1ccc2cccnc2c1O (configuration not stated),8,-1,1,61*
CC(=O)N(C1=C(N(C)C)C(=O)c2ccccc2C1=O)c1ccc(F)c(F)c1,17,0,-6,99*
COc1ccc(CCNc2nc(-c3c(C)nn(C)c3C)ncc2C)cc1,11,0,2,3
COc1ccccc1NC(=O)N1CCC2(CC1)OCCc1c2[nH]c2ccccc12,6,0,0,-4
Cc1ccsc1CN1CCc2nnc(CCc3ccccc3)n2CC1,-18,0,0,-1
Oc1ccc(/C=N/Nc2nc3ccccc3[nH]2)c(O)c1O,40,-1,-1,-17
C/C(=N/NC(=O)c1ccccc1I)c1ccc(N)cc1,24,1,-2,-26
Cc1ccc(N/C(=N/S(=O)(=O)c2cccs2)c2ccccc2)cc1F,-7,0,1,40*
CS(=O)(=O)Cc1cccc(-c2ccnc(Nc3ccc(-n4ccnn4)cc3)n2)c1,-9,0,0,41*
Nc1cccc(-c2cncc(C(=O)NCCc3ccc(O)cc3)c2)c1,4,0,0,3
C=CCOC(=O)C1=C(C)NC(=O)NC1c1ccc(F)cc1 (configuration not stated),-9,0,2,-7
OC1CCCN(c2ncn(-c3ccc(Nc4nccc(-c5cc(F)cc(N6CCOCC6)c5)n4)cc3)n2)C1 (configuration not stated),14,0,-2,57*
COc1c(O)ccc(/C=N/NC(=O)COc2c(C)ccc(C)c2C)c1[N+](=O)[O-],7,0,0,54*
CC(=C\c1ccccc1)/C=C1N=C(/C=C/c2ccccc2)OC/1=O,6,0,-1,0
COc1ccc(C)cc1S(=O)(=O)N1CCN(c2ccc(-c3ccncc3)nn2)CC1,8,0,-2,1
COc1ccccc1CNc1cc(C)ccc1OC,62*,0,0,-2
COc1cc2ccccc2cc1C(=O)Nc1ccc2oc(-c3cccnc3)nc2c1,-12,0,-1,-15
SMILES,MITF primary,FBW7 act,GPR151 ag,TEAD-YAP block
O=C(CCl)N(CC1=CCSC1)c1ccccc1,6,0,0,47*
O=C(N/N=C/c1ccc(O)cc1O)c1ccc[n+]([O-])c1,73*,-1,-1,-8
CC1(C)CCN2CCC(C)(C)c3c(O)ccc1c32,23,0,0,38*
Cc1oc2cc(O)cc(O)c2c(=O)c1-c1ccc2c(c1)OCCCO2,7,0,0,43*
COc1cccc(N2C(=O)CN(Cc3ccc(OC(F)F)cc3)CC2C)c1 (configuration not stated),14,0,0,2
CC(C)(C)c1ccc(NC(=O)Nc2ccccc2NC(=O)c2ccccn2)cc1,-2,-1,0,68*
CC(CO)NC(=O)c1cc2ccccc2oc1=O (configuration not stated),-6,0,0,-11
O=C(NC1CC1)c1ccc(-c2nc(NCCO)c3ncn(-c4ccsc4)c3n2)cc1,-58,0,2,55*
CCCOC(=O)C1=C(C)NC2=C(C(=O)CC(c3ccc(OC)c(OC)c3)C2)C1c1ccc(Cl)cc1Cl (configuration not stated),12,0,-1,4
CCN1/C(=C/c2ccc3cc(C)ccc3[n+]2CC)C=Cc2ccccc21,8,-1,-1,92*
CCC(=O)Nc1nc(C)c(-c2csc(Nc3ccc(OC)cc3)n2)s1,11,0,-1,33*
O=C(CSc1ncccc1C(=O)O)Nc1ccc2c(c1)OCCO2,-1,0,0,63*
Cc1cc(C)c(NC(=O)c2ccc(Cl)cc2)c([N+](=O)[O-])c1,-2,0,-2,42*
COc1ccc(OC)c(C=C2C(=O)OC(C)(c3ccccc3)OC2=O)c1 (configuration not stated),22,0,1,-8
CCCN1C(=O)COc2ccc(-c3csc(NC(=O)C(CC)CC)n3)cc21,3,0,0,32*
CCOC(=O)c1cnc2c(C)c(Cl)ccc2c1NCc1ccccc1,-5,0,-1,-4
COc1cccc(-n2nnnc2SCC(=O)OC(C)C)c1,-1,0,0,3
O=C(COC(=O)c1ccccc1[N+](=O)[O-])c1ccccc1Cl,12,0,-2,34*
CCCOCCOC(=O)c1[nH]c2c(c1C)C(=O)CC(c1ccc(OC)c(OC)c1)C2 (configuration not stated),-5,0,0,7
COC(=O)C1=C(C)NC2=C(C(=O)CC(c3ccccc3)C2)C1c1cc(OC)ccc1OC (configuration not stated),3,0,2,33*
COc1cc(OC)cc(C(=O)NNC(=O)Nc2ccc(Cl)c(Cl)c2)c1,11,0,-2,6
COc1ccc(N(C)S(=O)(=O)c2cccc3cccnc23)c(OC)c1,-10,0,0,39*
O=C1NC2(CCN(C(=O)c3cccc4cccnc34)CC2)Oc2ccccc21,-2,23*,0,-8
Cc1cccc2c(=O)nc3n(c12)CC(O)=C3c1nc2ccccc2[nH]1,2,0,0,-5
CCN(CC)C(=O)c1cc(-c2ccc(Cl)cc2Cl)on1,13,0,0,-77
SMILES,MITF primary,FBW7 act,GPR151 ag,TEAD-YAP block
O/N=C1\CCCC\C1=C\c1ccco1,4,0,2,-13
CC1=C(C#N)C(c2cccc(OCc3ccccc3)c2)C(C#N)=C(C)N1,0,0,1,-1
CCC(=O)Nc1ccc(S(=O)(=O)N2c3ccccc3CC2C)cc1 (configuration not stated),-8,0,1,7
Nc1ccc(S(=O)(=O)N2CCOCC2)cc1C(F)(F)F,11,0,-1,4
CCN(CC)C(=O)Cn1cnc2sc(C(=O)Nc3ccc(Cl)cn3)c(C)c2c1=O,-15,0,1,-20
COc1cccc(/C=C2\Oc3ccc(O)cc3C2=O)c1O,3,0,-8,97*
CCCOC(=O)c1cccc(NC(=O)COc2ccccc2Cl)c1,4,0,-2,45*
CCC(C)NS(=O)(=O)c1ccc(OCC(=O)N2CCOCC2)cc1 (configuration not stated),13,0,0,-2
